In PubChem BioAssay (NCI):
About 83,000 compounds went through this panel and 20% of them were active in at least one assay; those are over-represented in the sample as a whole.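 Interpretation: 100, growth as untreated; towards 0, rising growth inhibition; 0, no net growth; 0 to -100, cell death. Compounds scoring below 10 were considered active.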 A number with no mark means an inactive call. Active and inactive are the calls of the source.

Each molecule was assayed on DU-145 prostate (assay: NCI-60 one-dose screen, 48 h (100 = growth as untreated, 0 = no growth, -100 = all killed)). Conditions: 10 µM unless noted.
Molecule `CC1=CC(=O)C(C(C)=Nc2ccccc2Cl)C(=O)O1` (stereo unspecified) has a growth of 110%.
Work on `O=[P@@]1(c2ccccc2)O[C@H](COCc2ccccc2)[C@@H](OCc2ccccc2)[C@H](OCc2ccccc2)[C@H]1NCc1ccccc1` yielded a growth of 45.7%.
For `COc1ccc(-c2noc(N)c2-c2cc(OC)c3c(c2)OCO3)cc1`, the growth was 28.7%.
Molecule `CN(C)c1nc(-c2ccco2)n2nc(-c3ccco3)cc2n1` has a growth of 121%.
For `COc1cccc(C2C(C#N)=C(N)Oc3cc(OC)ccc32)c1` (stereo unspecified), the growth was -15.2% (active).
With `c1cnc2ccc3ncccc3c2c1` the growth was 117%.
In the case of `O=C(c1ccccc1)c1ccco1`, the growth is reported as 113%.
In the case of `CCOC(=O)C1=NN(c2ccc(Cl)cc2)C2C3N(c4ccc(Cl)cc4)N=C(C(=O)OCC)N3c3ccccc3N12` (stereo unspecified), the growth is reported as 118%.
Molecule `Cc1cc(NC(=O)c2ccc(N)cc2)ccc1N=Nc1ccc2c(O)c(N=Nc3ccc(Cl)c(S(=O)(=O)O)c3)c(S(=O)(=O)O)cc2c1` has a growth of 111%.
For `O=C(Nc1cccc(C(F)(F)F)c1)Nc1ccc(OCc2nnc(-c3ccc(Cl)cc3)o2)c(F)c1`, the growth was 88.1%.
For `CCN1C(=O)c2ccc3c4c(ccc(c24)C1=O)C(=O)N(CCCNCc1ccccc1OC)C3=O`, the growth was -87.4% (active).
With `C=C1c2c(C)nn(-c3ccc(C#CCOC4OC(CO)C(O)C(O)C4O)cc3)c2N(C)C23C[C@H]1C1(C)c4c(C)nn(-c5ccc(C#CCOC6OC(CO)C(O)C(O)C6O)cc5)c4N(C)C(C)(C[C@H]12)C3` (stereo partly specified) the growth was 16.9%.
`O=C(Nc1ccc(OCc2nnc(-c3ccccc3)o2)c(F)c1)Nc1ccc(Cl)c(C(F)(F)F)c1` showed a growth of 10%.
`O=C(/C=C/c1ccccc1Cl)c1ccc(O)cc1` was tested, and the growth was -7.3% (active).
`O=C(Nc1ccncc1)C(=O)c1cn(S(=O)(=O)c2cccc(F)c2)c2ccccc12` showed a growth of 50%.
`COc1cc(/C=C/C(=O)c2ccc(F)cc2)ccc1OCCCCCOc1cc2c(cc1OC)C(=O)N1CCCC1C=N2` (stereo unspecified) was tested, and the growth was -13.1% (active).
`O=C(/C=C/c1ccc(O)c(O)c1)N1CCN(c2ccc(Cl)cc2)CC1` gave a growth of 69.4%.
For `O=C(OCCBr)c1ccc(Cl)c([N+](=O)[O-])c1`, the growth was 14.6%.
`COc1ccc2c(c1)/C(=C\c1c[nH]c3ccc(F)cc13)C(=O)N2` was tested, and the growth was 84%.
Work on `Cc1cc(C(=O)O)c(C)cc1C(=O)O` yielded a growth of 120%.
`O=C1/C(=N/O)CCc2ccccc21` showed a growth of 100%.
